The values below come from PubChem BioAssay AID2242 (National Center for Advancing Translational Sciences (NCATS), 2010).

Among all 200,000 compounds or so, about 720 (0.36%) were called active. Inconclusive results (about 8%) are left out. The call rests on the fitted dose curve; in most records, active means well fitted activation curve with a large enough effect; inconclusive means small, poorly fitted or top-dose-only effect, or effect the other way, or another doubt; inactive means flat fitted curve, though single readings scatter. Some of the results follow.
Potency means the concentration at half of the fitted maximal effect.

For the experiment, the target named is Lysosomal alpha-glucosidase (Homo sapiens) (UniProt P10253). The experiment in a line: qHTS Assay for Activators of Human alpha-Glucosidase as a Potential Chaperone Treatment of Pompe Disease. Further: nearly all actives have a fitted effect of over 80% in size.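 On activity change, positive = activation: 0% = no enzyme basal signal and 100% = uninhibited enzyme activity.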 To be noted: purified enzyme, 4-MU-alpha-glucoside fluorescence, 20 min; series mostly up to 76.9 µM; activity change, positive = activation: at the top concentration. A digest of the protocol: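 Compounds titrated up to 77 uM against 4 nM enzyme and 400 uM methylumbelliferyl substrate at room temperature, 20 min, pH 5.0. Basic stop, then 4-methylumbelliferone fluorescence (365/440 nm) normalized to no-enzyme and enzyme controls; Hill-equation AC50.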
As for `O=C(c1cc2c(=O)n3ccccc3nc2s1)N1CCN(Cc2ccc3c(c2)OCO3)CC1`, the Potency is 35.5 µM (active).
`Cn1c(C(=O)N2CCc3ccccc3C2)cc2c(=O)n3ccccc3nc21`: the Potency is 31.6 µM (active).
For `O=c1cccc2n1Cc1cc3ccccc3nc1-2`, the Potency is 35.5 µM (active).
The same measure, in the same setting: to `COc1cc(C(=O)Nc2sc3c(c2C(=O)NCc2ccco2)CCCC3)cc(OC)c1OC` belongs 28.2 µM (active); to `Cc1c2c(n3c(nc4ccccc43)c1C#N)N(CCN1CCOCC1)CC2`, 5.62 µM (active).
Turning to `Cc1nc2ccc(S(=O)(=O)Nc3ccc(-c4nc5cccnc5s4)cc3)cc2s1`, the Potency is 35.5 µM (active).
As to `Cc1c(O)ccc2c3c(c(=O)oc12)CCC(C)C3` (centres undefined), the Potency was 35.5 µM (active).
For the molecule `COCCN(CCOC)Cc1c(O)ccc2c3c(c(=O)oc12)CCC3`, the Potency is 35.5 µM (active).
For `COCCn1c(=O)[nH]c2cc(C(=O)NC(C)C)ccc2c1=O`, the Potency is 35.5 µM (active).
Same read-out and setting: to `COC(=O)C1=CN(CCCN2CCCC2=O)C=C(C(=O)OC)C1c1ccccc1C(F)(F)F` belongs 28.2 µM (active); to `Cc1oc2cc(O)ccc2c(=O)c1Oc1ccc2ccccc2c1`, 39.8 µM (active); to `Nc1c(C(=O)NCCN2CCOCC2)c2nc3ccccc3nc2n1CCc1ccccc1F`, 39.8 µM (active).
On the same count and under the same terms, the result for `COC(=O)c1ccc2nc(Nc3nc4c(F)cc(F)cc4s3)sc2c1` reads 6.31 µM (active); that for `Cc1c(C)c2cc(Cl)c(O)c(CN(C)C)c2oc1=O`, 39.8 µM (active).
As to `COCCNC(=O)c1c(N)n(-c2ccccc2)c2nc3ccccc3nc12`, the Potency was 39.8 µM (active).
On the same count and under the same terms, the result for `COCCn1cc(C(=O)N2CCN(C)CC2)c2c3ccccc3n(C)c2c1=O` reads 35.5 µM (active); that for `Cn1c(-c2cc3ccc(OC(=O)C(C)(C)C)cc3oc2=O)nc2ccccc21`, 39.8 µM (active).
In the case of `COCCCNC(=O)CCC(=O)Nc1ccc2nc(N3CCOCC3)cc(C)c2c1`, the Potency was 28.2 µM (active).
The same measure, in the same setting: the result for `Cc1cc(C)c2c(n1)nn1c(NCCN3CCOCC3)cc(C)nc21` reads 28.2 µM (active); that for `CN(C(=O)NC(=O)C1=C(N2CCOCC2)/C(=C/c2ccccc2)CC1)S(C)(=O)=O`, 39.8 µM (active).
On the same count and under the same terms, the result for `Cc1c2c(n3c(nc4ccccc43)c1C#N)N(CCCN(C)C)CC2` reads 35.5 µM (active); that for `Cn1c(C(=O)NCC2CCCO2)cc2c(=O)n3ccccc3nc21` (centres undefined), 31.6 µM (active); that for `Cc1ccc(C2N(C)c3ccccc3-c3nc4ccccc4n32)o1` (centres undefined), 39.8 µM (active).
On to `COC(=O)C1=CN(CC2CCCO2)C=C(C(=O)OC)C1c1ccccc1C(F)(F)F` (centres undefined), for which the Potency was 25.1 µM (active).
Still for that read-out and setting: the result for `COc1ccc2cc3cc(C(=O)NCCN4CCN(c5ccccc5F)CC4)oc3nc2c1` reads 35.5 µM (active); that for `COc1cc(C2NC(=S)NC(c3ccccc3)=C2C(C)=O)cc(Br)c1OCC(N)=O` (centres undefined), 28.2 µM (active).
On to `O=C(NC1CC1)c1cc2c(s1)-c1ccccc1OC2`, for which the Potency was 35.5 µM (active).
Take `Nc1c(S(=O)(=O)c2cccs2)c2nc3ccccc3nc2n1CC1CCCO1` (centres undefined): the Potency is 31.6 µM (active).
Still for that read-out and setting: the result for `Cc1csc(NC(=O)c2ccccc2O)n1` reads 39.8 µM (active).
For the molecule `CCOC(=O)c1cc2c(=O)n3ccccc3nc2n(CCOC)c1=NC(=O)C(C)(C)C`, the Potency was 35.5 µM (active).
As to `CCCCn1c(NS(=O)(=O)c2ccc(C)cc2)c(S(=O)(=O)c2ccccc2)c2nc3ccccc3nc21`, the Potency is 50.1 µM (active).
On to `CCOC(=O)c1cc2c(=O)n3ccccc3nc2n(CCCOC)c1=NC(=O)c1cccnc1`, for which the Potency is 35.5 µM (active).
Regarding `N#Cc1cc2c(=O)n3ccccc3nc2n(-c2ccc(Cl)cc2)c1=O`, the Potency was 35.5 µM (active).
On to `N#Cc1c(C(F)(F)F)cc(-c2ccccc2)[nH]c1=O`, for which the Potency was 35.5 µM (active).
For the molecule `c1ccc(C[n+]2cccc3c4ccccc4ccc32)cc1`, the Potency was 39.8 µM (active).
With `CCCCCn1c(=O)[nH]c2cc(C(=O)O)ccc2c1=O`, the Potency was 35.5 µM (active).
With `CC(=O)c1ccc(-c2cccs2)s1`, the Potency was 35.5 µM (active).
`CN1c2ccccc2-c2nc3ccccc3n2C1c1ccco1` (centres undefined): the Potency was 39.8 µM (active).
Still for that read-out and setting: to `CCCOc1cc(N(CC)CC)ccc1/C=C(/C#N)c1nc2ccc(C)cc2[nH]1` belongs 35.5 µM (active); to `CC(=O)c1cc2cc(O)ccc2o1`, 35.5 µM (active); to `CCCCc1cc(=O)oc2c(CN(C)C)c(O)c(Cl)cc12`, 35.5 µM (active).
Same read-out and setting: to `N#Cc1c(N)n(CCNC(=O)c2ccccc2)c2nc3ccccc3nc12` belongs 7.94 µM (active).
Turning to `CCOC(=O)c1cc2c(=O)n3ccccc3nc2n(Cc2ccco2)c1=NC(=O)c1ccccc1OC`, the Potency is 31.6 µM (active).
Still for that read-out and setting: to `CCCCN(C)C(=O)CCC(=O)Nc1ccc2nc(N3CCOCC3)cc(C)c2c1` belongs 39.8 µM (active); to `CCOC(=O)c1c(N)n(CCOC(=O)c2cccs2)c2nc3ccccc3nc12`, 31.6 µM (active).
On the same count and under the same terms, to `COCCN1C=C(C(=O)OC)C(c2ccccc2Cl)C(C(=O)OC)=C1` belongs 31.6 µM (active); to `CCc1cc2c(C)cc(=O)oc2cc1OC(=O)C1CCCN1C(=O)OC(C)(C)C` (centres undefined), 31.6 µM (active); to `CCn1c(=N)c(C(=O)NCCCOC)cc2c(=O)n3cccc(C)c3nc21`, 28.2 µM (active).
The same measure, in the same setting: to `Cc1cc(C)c2c(n1)nn1c(NCCCN(C)C)cc(C)nc21` belongs 39.8 µM (active); to `Cn1c(C(=O)NCc2ccccn2)cc2c(=O)n3ccccc3nc21`, 28.2 µM (active); to `O=C(c1cc2c(s1)-c1ccccc1OC2)N1CCc2ccccc2C1`, 35.5 µM (active).
Regarding `CCNc1cc2oc(=O)c(CN3CCOCC3)c(C)c2cc1C`, the Potency is 31.6 µM (active).
Turning to `COc1ccc2cc3cc(C(=O)NC(C)C)oc3nc2c1`, the Potency is 28.2 µM (active).
Consider `N#Cc1cc2c(=O)n3ccccc3nc2n(-c2ccccc2Cl)c1=O`, for which the Potency was 35.5 µM (active).
On the same count and under the same terms, the result for `CCNc1nc2nc3ccc(C)cn3c(=O)c2cc1C(=O)NCC1CCCO1` (centres undefined) reads 35.5 µM (active).
On to `Nc1c(C(=O)OCC2CCCO2)c2nc3ccccc3nc2n1C1CCCC1` (centres undefined), for which the Potency was 39.8 µM (active).
Take `CCOc1ccc2nc(N3CCOCC3)nc(C)c2c1`: the Potency was 39.8 µM (active).
The same measure, in the same setting: to `CCCCc1cc(=O)oc2c(CN(C)C)c(O)ccc12` belongs 35.5 µM (active).
Same read-out and setting: the result for `CSCCC(NC(C)=O)C(=O)Oc1ccc2c3c(c(=O)oc2c1)CCCC3` (centres undefined) reads 35.5 µM (active); that for `CCCCCn1c(-c2ccco2)nc2nc3ccccc3nc21`, 39.8 µM (active).
Same read-out and setting: the result for `CCOC(=O)c1c(C)nc(C)c(C(=O)OCC)c1-c1ccccc1` reads 31.6 µM (active).
As to `COCCn1c(-c2ccco2)nc2nc3ccccc3nc21`, the Potency was 35.5 µM (active).
Take `COc1cccc(-c2cc3nc(-c4ccccc4)cc(N4CCC5(CC4)OCCO5)n3n2)c1`: the Potency was 39.8 µM (active).
Same read-out and setting: the result for `CCN(CC)Cc1c(O)c(Cl)cc2c3c(c(=O)oc12)CCCC3` reads 35.5 µM (active); that for `O=C(O)c1cc(-c2ccccc2)nc2nc(N3CCCCC3)sc12`, 28.2 µM (active); that for `O=C(NCCN1CCOCC1)c1cc2c(=O)n3ccccc3nc2n1Cc1ccccc1`, 35.5 µM (active).
On to `Cc1cc(C)[n+](-c2ccc(F)cc2)c2[nH]c(=O)[nH]c(=O)c12`, for which the Potency is 35.5 µM (active).
As for `CC1CCCN(CCCNC(=O)c2coc3nc4ccccc4nc23)C1` (centres undefined), the Potency is 22.4 µM (active).
As for `COc1ccc(-c2n[nH]c(C(F)(F)F)c2-c2cc3ccccc3o2)c(O)c1`, the Potency is 35.5 µM (active).
Same read-out and setting: to `CN(C)Cc1c(O)ccc2c3c(c(=O)oc12)CCCCC3` belongs 35.5 µM (active).
`COc1ccc2cc3cc(C(=O)NCCN4CCc5ccccc5C4)oc3nc2c1`: the Potency was 35.5 µM (active).
The same measure, in the same setting: to `Cc1ccc(N2N=C(c3ccc(F)cc3)CC2c2ccco2)cc1` (centres undefined) belongs 28.2 µM (active); to `CCOC(=O)c1cnc2c(-c3ccc(F)cc3)cnn2c1C(F)(F)F`, 31.6 µM (active); to `CCCCn1c(NS(=O)(=O)c2ccccc2)c(S(=O)(=O)c2ccc(C)cc2)c2nc3ccccc3nc21`, 35.5 µM (active).
Take `COC(=O)c1ccccc1NC(=O)/C=C/c1cc(OC)c(OC)c(OC)c1`: the Potency was 35.5 µM (active).
Same read-out and setting: the result for `O=C(O)c1cc2c(s1)-c1ccccc1OC2` reads 31.6 µM (active).
`CCN(CC)CCNC(=O)c1ccc2c(=O)n(CCc3ccccc3)c(=O)[nH]c2c1`: the Potency is 35.5 µM (active).
Still for that read-out and setting: to `Cc1ccc2nc3c(cc(C(=O)NCC4CCCO4)c(=N)n3CCCOC(C)C)c(=O)n2c1` (centres undefined) belongs 31.6 µM (active).
Same read-out and setting: to `N#Cc1c(-c2ccco2)cc(-c2cccnc2)nc1N` belongs 28.2 µM (active); to `CCOC(=O)C1=C(C)NC2=C(C(=O)CCC2)C1c1cn(Cc2ccc(Cl)cc2Cl)nc1-c1ccccc1` (centres undefined), 31.6 µM (active); to `Cc1c(O)c(CN2CCCC2)cc2c3c(c(=O)oc12)CCC3`, 39.8 µM (active).
For `Cc1cc(-n2c(=O)c(C#N)cc3c(=O)n4ccccc4nc32)no1`, the Potency was 35.5 µM (active).
Same read-out and setting: to `COP(=O)(OC)c1nc(-c2cccc3ccccc23)oc1NCc1ccccc1` belongs 35.5 µM (active).
`CCOC(=O)/C(C#N)=C/c1cn(CCC(=O)O)nc1-c1ccc(Br)cc1`: the “activity change, positive = activation” value was 9.4e-05% (inactive).
As for `Cc1cc(=O)[nH]c2cc(O)ccc12`, the Potency is 35.5 µM (active).
Still for that read-out and setting: to `Nc1c(C(=O)NCCN2CCOCC2)c2nc3ccccc3nc2n1-c1cccc(F)c1` belongs 35.5 µM (active).
With `CC(C)CN(Cc1c(O)ccc2c3c(c(=O)oc12)CCC3)CC(C)C`, the Potency is 31.6 µM (active).
As for `N#Cc1c(C(F)(F)F)cc(-c2ccc(F)cc2)[nH]c1=O`, the Potency is 35.5 µM (active).
The same measure, in the same setting: to `CC(C)CCNc1nc(-c2ccco2)c2c(c1C#N)CCCC2` belongs 31.6 µM (active).
The same measure, in the same setting: the result for `CCS(=O)(=O)Nc1ccc(C2=NN(C(C)=O)C(c3cccs3)C2)cc1` (centres undefined) reads 35.5 µM (active).
Regarding `CCC(C)NC(=O)c1cc2cc3ccc(OC)cc3nc2s1` (centres undefined), the Potency was 35.5 µM (active).
Still for that read-out and setting: to `Cc1ccc2nc(-c3ccc(NS(=O)(=O)c4ccc(F)c(F)c4)cc3)sc2c1` belongs 3.55 µM (active); to `Cc1cc(NCCCCO)n2c(nc3ccccc32)c1C#N`, 35.5 µM (active); to `O=Cc1cn(-c2ccccc2)nc1-c1cc2cc(O)ccc2oc1=O`, 35.5 µM (active).
